D3 antag: qHTS of D3 Dopamine Receptor Antagonist: qHTS | D3R cells, DiscoveRx beta-arrestin luminescence, antagonist mode; stronger effect = lower value | max response, negative = inhibition, % | 360,000 compounds, 2.5% hits; in the data active means max response below about -50%; inconclusive means no clear call, values can overlap the other calls
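Cells expressing the human receptor were seeded at 1500 cells/well, incubated overnight at 37 degrees C in 5% CO2, then exposed to library compounds with dopamine controls for 90 minutes at 37 degrees C before luminescent detection.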
DRD3 agonist: qHTS of D3 Dopamine Receptor Agonist: qHTS | D(3) dopamine receptor (Homo sapiens), P35462 | D3R DiscoveRx beta-arrestin cells, luminescence, 90 min | max activation, % | 410,000 compounds, 0.58% hits; in the data active means max activation above about 30%
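Agonist mode: compounds and dopamine controls were applied to plated cells for 90 min at 37 degrees C after an overnight attachment at 1500 cells/well. Luminescent read-out followed 30 - 60 minutes at room temperature with DiscoveRx detection reagent.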
D1 PAM: Potentiators of Human D1 Dopamine Receptor: qHTS; HEK293 TREx D1 cells, calcium flux, dopamine EC20 potentiation; potentiation, % at 10 µM; 360,000 compounds, 0.036% hits; AID 504651, 2011; in the data active means potentiation above about 30%
Target sequence (P21728 whole entry, looked up): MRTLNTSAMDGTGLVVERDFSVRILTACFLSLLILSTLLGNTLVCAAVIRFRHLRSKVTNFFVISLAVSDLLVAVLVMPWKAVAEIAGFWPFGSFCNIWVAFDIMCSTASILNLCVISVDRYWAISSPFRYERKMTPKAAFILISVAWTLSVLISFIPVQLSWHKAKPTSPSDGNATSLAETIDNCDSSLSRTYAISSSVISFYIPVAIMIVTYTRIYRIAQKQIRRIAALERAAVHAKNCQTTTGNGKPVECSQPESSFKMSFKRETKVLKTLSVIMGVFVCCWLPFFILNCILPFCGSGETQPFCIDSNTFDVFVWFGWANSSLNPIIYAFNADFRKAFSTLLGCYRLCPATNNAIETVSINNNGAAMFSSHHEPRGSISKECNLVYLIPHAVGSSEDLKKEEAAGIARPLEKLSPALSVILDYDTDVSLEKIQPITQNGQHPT
Chronic BCR inh: qHTS Assay to Find Inhibitors of Chronic Active B-Cell Receptor Signaling; 340,000 compounds, 0.05% hits; ABC-DLBCL IkBa-CBG/CBR reporter, luminescence ratio, 4 h; Potency, µM (highest dose often 46.1 µM), hits mostly inhibitors; active means well fitted inhibition curve with a large enough effect in the signal ratio, with a control signal flat, not every such curve was filed as active; inconclusive means small, poorly fitted or top-dose-only effect, or effect the other way, or a change in a side signal; the % refers to the signal ratio
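TMD8 human ABC-DLBCL cells with doxycycline-inducible IκBα–green luciferase fusion and unfused red luciferase, in 0.5% FBS medium; compounds up to 46 uM, 4 h at 37C. Green/red luminescence ratio, filter-overlap corrected, fitted to concentration-response curves.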
D1 ag: Allosteric Agonists of the Human D1 Dopamine Receptor: qHTS | D(1A) dopamine receptor (Homo sapiens), P21728 | HEK293 T-REx D1 cells, calcium flux, agonist mode | activation, % at 2 µM | 360,000 compounds, 1% hits; in the data active means activation above about 30%
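Tetracycline-induced HEK293 TREx D1 cells, force-coupled to calcium signalling, were dye-loaded with a no-wash calcium kit. Compound was pin-added after a 10 s baseline. Fluorescence was read kinetically at 1 cycle/s for 180 s, with calcium rises flagged as agonism.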
D1 antagonist: Antagonist of Human D 1 Dopamine Receptor: qHTS; D(1A) dopamine receptor (Homo sapiens), P21728; HEK293 TREx D1 cells, calcium flux, dopamine EC80; stronger effect = lower value; activity change, negative = inhibition, % at 10 µM; 360,000 compounds, 3.2% hits; AID 504652, 2011; in the data active means activity change below about -30%
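Cells carrying a force-coupled, tetracycline-inducible human D1 receptor report calcium flux. Each well gets a 10 s baseline, compound with 180 s monitoring, then an EC80 dopamine stimulus with a second 180 s kinetic read.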
Large screens that a line does not name were inactive. Most compounds without a hit are left out; they make up all but 6% or so of the library.

CCc1nc2c(OCc3ccc(F)c(F)c3)cccn2c1N(C)C(=O)c1ccc(C)cc1	none (no result: D1 PAM, Chronic BCR inh, D1 ag, D1 antagonist)
CCCCCOc1c(Cl)cc(C(=O)N(Cc2ccc(C)o2)C2CCS(=O)(=O)C2)cc1Cl (stereo not given)	D1 ag 30 (no result: D3 antag, Chronic BCR inh)
CC1(c2nnnn2Cc2ccccc2)CCC(=O)N1CCCn1ccnc1 (stereo not given)	none (no result: D1 PAM, Chronic BCR inh, D1 ag, D1 antagonist)
COc1ccc(CCN(C)C(=S)NC(=O)c2ccc(F)cc2Cl)cc1OC	Chronic BCR inh inconclusive, D1 antagonist -56
O=C(O)CC1c2ccccc2C=Cc2ccccc21	D1 antagonist -32
CC#CC(=O)NC1CCCN(C2Cc3ccccc3C2)C1 (stereo not given)	none
COc1cccc(NC(=O)COc2ccccc2)c1	none
COc1ccc(N2CCN(CCCNC(=O)c3sc4ncccc4c3-n3cccc3)CC2)cc1	none (no result: D3 antag, Chronic BCR inh)
CS(=O)(=O)Nc1cc2occ(NC=O)c(=O)c2cc1Oc1ccccc1	none (no result: D3 antag, D1 PAM, Chronic BCR inh, D1 ag, D1 antagonist)
Cc1cc(C)n(CC(O)CN(c2ccccc2)S(=O)(=O)c2ccccc2)n1 (stereo not given)	none
CN(c1ccccc1)c1ccc(/C=N/N2CCOCC2)cc1	D3 antag -51.7, Chronic BCR inh inconclusive
COc1ccc(N2CCN(C(=O)CN3C(=O)NC4(CCCc5ccccc54)C3=O)CC2)cc1 (stereo not given)	D3 antag -73.6
O=C(Nc1ccnn1C1CCN(Cc2ccccn2)CC1)c1cccc(F)c1	D1 antagonist -38
CCC(=O)Nc1cc(C)c(O)c(-c2nc3ncccc3o2)c1	Chronic BCR inh inconclusive (no result: D3 antag)
Cc1ccc(CSc2nnc(-c3cccs3)n2C)cc1	Chronic BCR inh inconclusive, D1 antagonist -40
CC1(C)OC(=O)C(=CNc2ncccn2)C(=O)O1	D3 antag -68
COc1ccc(CCN2C(=O)CN(C3CCCCCC3)C(=O)C2c2ccc(OC(C)C)c(OC)c2)cc1OC (stereo not given)	none (no result: D3 antag)
CCCN(CC1CC1)c1cc2c(c3c1ccn3C)C1CCC2C1 (stereo not given)	D3 antag inconclusive (no result: D1 PAM, Chronic BCR inh, D1 ag, D1 antagonist)
COc1cccc(CNC(=O)c2cc(S(=O)(=O)N3CCCCC3)c[nH]2)c1	none
CC(C)(C)OC(=O)NCCCCCc1cn([C@@H](CO)C(=O)NCCCCCCCCCCC(=O)N2CCN(C(=O)OC(C)(C)C)CC2)nn1	DRD3 agonist 58, Chronic BCR inh inconclusive
O=S(=O)(c1ccc(F)c(F)c1F)N1CCN(C(=S)NCc2ccccc2)CC1	none
CCOc1ccc(NC(=O)CSc2oc(-c3cccs3)nc2S(=O)(=O)c2ccc(C)cc2)cc1	none (no result: D3 antag, Chronic BCR inh)
CCCCCCCCN1C(=O)[C@H](CC(=O)NCc2cccc3ccccc23)C[C@@]2(C(=O)OCC)CCCC=C12	none (no result: D1 PAM, Chronic BCR inh, D1 ag, D1 antagonist)
CC(C)c1ccc(NC(=O)C2=CC=CN3CCS(=O)(=O)N=C23)cc1	Chronic BCR inh inconclusive, D1 antagonist -32
COc1ccc(CCC(=O)NCCc2csc(-c3cccc(F)c3)n2)cc1	none (no result: D3 antag, Chronic BCR inh)
COc1ccc(-n2c(C)cc(C(=O)Cn3nnc4ccccc4c3=O)c2C)cc1	none
Cc1nnc(SCC(=O)Nc2sc3c(c2C(N)=O)CCC(C)C3)[nH]c1=O (stereo not given)	D1 antagonist -47
C[C@@H]1CCCCO[C@@H](CN(C)C(=O)c2ccncc2)[C@@H](C)CN([C@H](C)CO)C(=O)c2cc(NC(=O)Cc3ccccc3)ccc2O1	none (no result: D1 PAM, Chronic BCR inh, D1 ag, D1 antagonist)
Cc1ccc(NC(=O)[C@@H]2O[C@H](CO)[C@@H](O)[C@H]2O)cc1C(F)(F)F	none (no result: D1 PAM, Chronic BCR inh, D1 ag, D1 antagonist)
CCOCCCNCc1ccc(OCc2ccccc2Cl)cc1	D1 ag 36
COc1ccc2c(CC(=O)Nc3c(C)n(C)n(-c4ccccc4)c3=O)coc2c1	Chronic BCR inh inconclusive
O=c1oc2ccccc2cc1-c1nc(-c2ccccc2)no1	Chronic BCR inh inconclusive
CC(C)(C)OC(=O)NCCCC[C@@H](C(=O)N1CCN(C(=O)OC(C)(C)C)CC1)n1cc(CCC(=O)O)nn1	DRD3 agonist 38
Cc1cc2c(s1)c1cnn(Cc3ccc(F)cc3Cl)c(=O)c1n2C	none (no result: D3 antag, DRD3 agonist, Chronic BCR inh)
O=C(N/N=C(\c1ccccc1)c1ccccn1)c1cccc([N+](=O)[O-])c1	D3 antag -74, Chronic BCR inh inconclusive
CN(C)/N=C/c1cc([N+](=O)[O-])ccc1O	D3 antag -61
COc1cccc2c1C(=O)C=C(C)C2=O	Chronic BCR inh inconclusive
CC(C)Nc1nc(NCCOc2ccccc2Cl)c2sc(-c3ccccc3)cc2n1	D3 antag inconclusive (no result: D1 PAM, Chronic BCR inh, D1 ag, D1 antagonist)
Cc1ccc(S(=O)(=O)Cc2ccc(C(=O)NCCc3ccc(Cl)cc3)o2)cc1	none (no result: D3 antag, Chronic BCR inh)
COc1ccc(-n2ccn(CC(=O)NCCc3ccccc3)c(=O)c2=O)cc1OC	none (no result: D3 antag, Chronic BCR inh)
CC1CCN(Cc2c(C#N)c3ccccc3n2C)CC1	D3 antag -75.4
COc1cccc(NC(=O)CSc2nc(=O)n(Cc3ccncc3)c3c2CCCC3)c1	D1 PAM 37, Chronic BCR inh inconclusive
Cc1ccc(C(=O)CSc2nc3ccccc3c(=O)[nH]2)cc1	Chronic BCR inh inconclusive, D1 antagonist -30.4
CCCCNC(=O)CSc1nc2nc(C)c(Cc3ccccc3C)c(C)n2n1	none (no result: D3 antag, Chronic BCR inh)
COc1ccc2oc(C(=O)OCC(=O)Nc3ccc(NC(C)=O)cc3)c(C)c2c1	none
C/C(=N/NC(=O)CN(c1ccccc1)S(=O)(=O)c1ccccc1)c1ccccc1O	D3 antag -51.7
COc1cc(CNC(C)C)c(Br)cc1OC1CCCC1	D1 antagonist -49
O=C(N/N=C/c1cc2c(cc1Br)OCO2)c1cc2ccccc2o1	D3 antag -106.7, Chronic BCR inh inconclusive
CCOC(=O)c1cnc2ccccc2c1NCc1ccco1	D1 antagonist -39.2
CC(C)NC(=O)c1ccc(-n2c(-c3ccccc3)cc3c2CCCCC3)cc1	none (no result: D3 antag, Chronic BCR inh)
Cc1cc(SC(C)C(=O)Nc2c(C)n(C)n(-c3ccccc3)c2=O)nc2ccccc12 (stereo not given)	D3 antag inconclusive, D1 antagonist -32
O=C(CSCc1cnn(-c2ccccc2)c1-n1cccc1)Nc1ccc(F)cc1F	none (no result: D3 antag, Chronic BCR inh)
COc1ccccc1C(=O)Nc1ccc2nc(N3CCC(C)CC3)cc(C)c2c1	none (no result: D3 antag, Chronic BCR inh)
CC(NC(=O)[C@@H](C)NC(=O)[C@@H]1Cc2ccccc2CN1C(=O)OC(C)(C)C)c1ccccc1 (stereo not given in full)	none
CCOc1ccc(N=Nc2ccc(N)cc2N)cc1	none (no result: D3 antag, D1 PAM, Chronic BCR inh, D1 ag, D1 antagonist)
O=C1c2ccccc2S(=O)(=O)N1CC1CC(c2ccc(Cl)cc2)=NO1 (stereo not given)	D1 antagonist -34
Cc1ccccc1C(=O)Nc1ccc(S(=O)(=O)N2CCC(c3nc4ccccc4s3)CC2)cc1	none (no result: D3 antag, Chronic BCR inh)
